# Assay results published in ChEMBL document CHEMBL3988442, “University of Dundee, Small-Polar-MMV Screening Library” (2021).
# What was measured:
# [1] = biological target: T1, Aspartate--tRNA(Asp/Asn) ligase (Mycobacterium tuberculosis (strain ATCC 25618 / H37Rv)) (UniProt P9WFW3); test: Assay for Asp RNA synthetase-1 from Mycobacterium tuberculosis; format: functional; set-up: scale not given: direction of the effect not stated beside the values; conditions: 30 µM; further: in the data most compounds retested in dose-response had high values
# T1 sequence (whole entry): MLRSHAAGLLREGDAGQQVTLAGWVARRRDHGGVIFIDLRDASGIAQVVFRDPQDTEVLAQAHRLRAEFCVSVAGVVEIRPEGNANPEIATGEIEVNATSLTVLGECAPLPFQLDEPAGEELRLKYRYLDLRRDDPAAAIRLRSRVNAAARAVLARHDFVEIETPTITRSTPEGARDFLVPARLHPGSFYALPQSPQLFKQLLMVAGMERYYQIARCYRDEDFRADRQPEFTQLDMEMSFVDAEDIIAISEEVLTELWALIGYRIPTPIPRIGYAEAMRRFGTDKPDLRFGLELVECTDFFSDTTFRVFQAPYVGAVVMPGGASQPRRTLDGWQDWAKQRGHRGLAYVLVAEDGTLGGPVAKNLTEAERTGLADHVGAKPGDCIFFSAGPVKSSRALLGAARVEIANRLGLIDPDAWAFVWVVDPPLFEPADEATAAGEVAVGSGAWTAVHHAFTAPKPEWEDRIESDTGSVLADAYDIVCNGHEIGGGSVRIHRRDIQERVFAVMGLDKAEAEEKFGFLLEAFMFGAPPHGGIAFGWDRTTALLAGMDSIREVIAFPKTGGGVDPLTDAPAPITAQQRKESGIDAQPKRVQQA
# [2] = biological target: Shiga toxin 2 (Escherichia coli O157:H7) (UniProt P09385+P09386); test: E. coli 0.157:H7 Shiga Toxin SOP - stx2 screening assay; format: functional; set-up: scale not given: direction of the effect not stated beside the values; conditions: 30 µM
Structure (SMILES),Percent Effect [1] [%],Percent Effect [2] [%]
COc1cccc(CNC(=O)CC2CSc3ncc(C)c(=O)n32)c1 (centres undefined),1.5,6.98
O=C1CCSCC(C(=O)N2CCCC2)N1 (centres undefined),-3.45,-6.39
Cc1cnn(CC(C)NCc2csc(-c3ccco3)n2)c1 (centres undefined),2.75,1.53
CN(C)c1ncnc2c1CCN(CC1CCCC1)CC2,-1.05,-5.38
CCC1CN(C(=O)c2ccc(=O)[nH]c2)CCC(=O)N1Cc1ccccc1 (centres undefined),-4.62,5.03
Cc1noc2ncc(C(=O)N3CCCC3c3cnn(C)c3)cc12 (centres undefined),3.4,-3.42
CCOCC1CC2(CCN(Cc3ccccn3)CC2)CO1 (centres undefined),0.869,-0.96
CCS(=O)(=O)N1CCC2(CC1)CN(Cc1ccccn1)C(=O)CO2,0.198,-10.6
Cc1ccc(-c2nnc(CN3CCOC(Cn4cccn4)C3)o2)cc1 (centres undefined),-0.257,-10.3
O=C(c1cscn1)N1CCC2(CCN(Cc3cccs3)CC2)C1,-4.17,-7.4
Cc1ccc(CNS(=O)(=O)CC2=NC(=O)n3cccc3C2=O)cc1,3.72,4.1
CCC(=O)N1CCCC(c2cc(Nc3ncccn3)nc(C)n2)C1 (centres undefined),1.35,12.4
Cc1ccc(SCC2CNc3nc4ccccc4c(=O)n32)c(C)c1 (centres undefined),0.0228,9.77
C[C@@H]1CN(C(=O)NC2CC2)C[C@]12CCN(c1ccsc1)C2=O,2.34,-3.08
CS(=O)(=O)NC1CCN(C(=O)NCCc2ccccc2F)CC1,-3.88,-19.2
O=C1C(NCc2nnc3n2CCCC3)CCCN1c1cccc(F)c1 (centres undefined),0.344,-64.6
Clc1snnc1CN1CCCCC1Cn1cncn1 (centres undefined),-1.89,-12
Cc1cnn(CC2CCCN2Cc2coc(-c3cccs3)n2)c1 (centres undefined),1.41,4.89
CCCn1ccc2ccc(NC(=O)N(C)CCOC)cc21,-4.94,-13.1
Cn1cc(N2CC3(CCN(CC4CCOCC4)CC3)OCC2=O)cn1,-2.85,-32.8
O=C(NCCCNC(=O)c1cccc(O)c1)NCc1ccccc1F,-5.63,-41.9
CNS(=O)(=O)c1cccc(CNc2nccc(C(F)(F)F)n2)c1,3.75,4.67
CC(C)CNC(=O)Nc1ccc(CN2CCOC2=O)cc1,1.75,-53.2
Clc1ccc2oc(C3CCN(Cc4cccnc4)CC3)nc2c1,1.26,-46.7

Structure (SMILES),Percent Effect [1] [%],Percent Effect [2] [%]
O=C(CSc1nncs1)N1CCN(Cc2ccc(Cl)s2)CC1,-5.38,-5.37
Cc1ccc(CNCc2nnc3n2CC(C(F)(F)F)CC3)cc1 (centres undefined),-6.08,-16
O=C(c1ccncc1)N1CCC2(CC1)CC(Oc1cccnc1)CO2 (centres undefined),4.1,12.2
COCCN1C(=O)CC(N2CCN(c3ccc(OC)cc3)CC2)C1=O (centres undefined),-5.68,3.53
Cc1nn(C)c(N(C)C)c1CNCc1ccccc1CN(C)C,-4.76,-24.6
Cc1cccc(C(=O)N2CCCN(Cc3cnn(C)c3)CC2)n1,-3.08,-31.1
Cc1cc(S(=O)(=O)NCc2cccc(C(=O)N3CCCC3)c2)c(C)s1,2.16,5.68
COc1cc2nc3n(c(=O)c2cc1OC)CCN(C(C)=O)CC3,-0.551,17
Cc1nc(C)n(C2CCCN(C(=O)c3cc4ccccc4n3C)C2)n1 (centres undefined),-0.634,15
O=C(c1cscn1)N1CC[C@]2(C[C@@H](OCCN3CCCC3)CO2)C1,-3.81,-17.4
Cc1ccc(CNC(=O)N2CCCCC2CCNS(C)(=O)=O)cc1 (centres undefined),1.04,6.21
Cc1ccc(S(=O)(=O)NC(=O)c2cccc3c2OCCO3)c(C)c1,-3.08,-9.09
CC(=O)c1ccc(OCC(=O)NC(C)CCc2ccco2)cc1 (centres undefined),4.56,-18.5
COc1ccccc1C(=O)N(C)Cc1ncc(C)c(OC)c1C,-4.81,11.8
Cc1noc(C)c1CN1CCN(C(=O)Cn2cncn2)CC1,3.12,7.4
CCn1nnc2c1C(COC)CN(C(=O)Cc1cccs1)C2 (centres undefined),-8.15,-30.3
Cn1cccc1C(=O)N1CCc2ncnc(C3CC3)c2CC1,0.574,-1.81
O=C1CC(c2cccc(O)c2)c2sc(C(=O)O)c(-c3ccccc3)c2N1 (centres undefined),-3.78,-24.7
CC(C)Cc1cc(C(=O)N2CCCC(n3cncn3)C2)[nH]n1 (centres undefined),-3.97,2.44
O=C(CCc1nccs1)N1CCN(c2ccc(Br)cn2)CC1,3.92,23.4
CCc1ncc2c(n1)CN(CC(=O)Nc1ccc(Cl)cn1)CC2,0.367,-9.49
CNc1nc(CNC(=O)Nc2ccccc2SC)cs1,-0.278,22.5
O=C(C1CC1)N1CCCC1C1CCN(Cc2ccccc2)CC1 (centres undefined),-4.34,-13.2
